# Results: PubChem BioAssay AID485 (The Scripps Research Institute Molecular Screening Center, 2006)
# Out of some 170,000 compounds screened, about 460 (0.27%) were called active.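 Rule for the calls: active = inhibition above the plate cutoff, the mean inhibition of test wells on that plate plus 3 SD (cut at about 28% in these data); inactive = the rest.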 Shown is part of a subset that was picked to be rich in actives.
# Molecular target: Sphingosine 1-phosphate receptor 3 (Homo sapiens) (UniProt Q99500)
# Test: S1P3 receptor antagonists, primary screen, cell-based (AID 485);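 note: cells challenged with S1P at its EC80 of 0.8 µM; blue over green emission ratio from cleaved BLA substrate after 4 h stimulation; 0% = S1P-stimulated wells and 100% = unstimulated DMSO-only wells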
# Conditions: CHO S1P3 NFAT-BLA reporter, FRET fluorescence, antagonist mode; at 4.98 µM; hits give high values
# Sequence of Sphingosine 1-phosphate receptor 3 (Homo sapiens) (Q99500 whole entry, looked up): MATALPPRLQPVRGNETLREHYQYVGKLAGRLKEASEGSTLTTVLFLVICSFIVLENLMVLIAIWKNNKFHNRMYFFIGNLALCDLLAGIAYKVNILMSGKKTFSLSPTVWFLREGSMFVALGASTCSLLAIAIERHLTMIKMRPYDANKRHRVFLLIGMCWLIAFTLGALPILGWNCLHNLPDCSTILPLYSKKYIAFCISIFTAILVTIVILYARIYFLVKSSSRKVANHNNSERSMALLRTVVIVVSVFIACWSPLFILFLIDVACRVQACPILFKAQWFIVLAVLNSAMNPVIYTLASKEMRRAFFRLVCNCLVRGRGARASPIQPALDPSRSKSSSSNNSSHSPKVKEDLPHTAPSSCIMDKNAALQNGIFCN
row,SMILES,inhibition
1,CCN1/C(=C/c2ccc3ccc(C)cc3[n+]2CC)Sc2ccccc21,25.1% (inactive)
2,Cc1ccc(/C=C/C(=O)O)cc1S(=O)(=O)N1CCC(Cc2ccccc2)CC1,-2.15% (inactive)
3,CCCN(c1ccc(C)cc1)c1nc(=O)c2cccnc2s1,-4.79% (inactive)
4,Cc1ccc(NC(=O)Nc2cc(-c3ccccc3)nn2C)cc1Cl,6.92% (inactive)
5,Cc1ccc(S(=O)(=O)N(C)C)cc1NC(=O)c1n[nH]c(=O)c2ccccc12,-6.86% (inactive)
6,C=CCN1CC(C)/C(=N\O)CC1C (stereo not drawn),-3.95% (inactive)
7,Cn1c(-c2ccc(C(=O)c3ccccc3)s2)nc2ccccc21,59.9% (active)
8,O=C(Nc1cccc2c1N(C(=O)c1ccco1)CCC2)c1ccco1,-8.57% (inactive)
9,COc1ccccc1NC(=O)c1c(Br)cnn1C,2.9% (inactive)
10,O=C(CCNc1n[nH]c(=O)[nH]c1=O)N/N=C\c1ccc(Br)cc1,7.68% (inactive)
11,COc1cc2[nH]c(=O)n(Cc3ccc(C(=O)NC4CCN(Cc5ccccc5)CC4)cc3)c(=O)c2cc1OC,-15.1% (inactive)
12,CCOc1ccc2sc(NS(=O)(=O)c3ccc(N)cc3)nc2c1,-8.22% (inactive)
13,O=[N+]([O-])c1ccc(F)cc1Oc1nc(-c2cccnc2)nc2ccccc12,4.41% (inactive)
14,OCCC1CN(Cc2ccccc2-c2ccco2)CCN1Cc1ccsc1 (stereo not drawn),-6.06% (inactive)
15,CCC(C)c1ccc(NC(=S)NCc2ccccn2)cc1 (stereo not drawn),6.58% (inactive)
16,CCOc1cc(N2CCOCC2)c(OCC)cc1NC(=O)c1ccc(C)s1,2.86% (inactive)
17,CCC(C)(C)NC(=O)CN(Cc1cccs1)C(=O)CNS(=O)(=O)c1ccc(F)cc1,-2.83% (inactive)
18,CN(CC(=O)Nc1cccc(F)c1)CC(=O)Nc1cccc([N+](=O)[O-])c1,-5.5% (inactive)
19,Cc1c(/C=N\NC(=O)c2cc3ccccc3o2)c2ccccc2n1C,9.64% (inactive)
20,O=C(O)CSCc1nc2ccccc2s1,-27.1% (inactive)
21,NS(=O)(=O)c1ccc(NC(=O)COC(=O)c2cc3ccccc3oc2=O)cc1,11.2% (inactive)
22,CC1=CC2=NC(=O)/C(=C/c3coc4ccccc4c3=O)C(=N)N2O1,-5.98% (inactive)
23,CCN(CCn1cccn1)Cc1cn[nH]c1-c1ccc(OC)cc1F,-12.8% (inactive)
24,Cc1ccc(NC(=O)C/C(N)=N/O)cc1Cl,-2.94% (inactive)
25,Cc1nc2cc(NC(=O)NC3CC3)ccc2n1C,-13.8% (inactive)
26,O=C(Cc1ccccc1)NCc1ccc(F)cc1,-11% (inactive)
27,C=CCN(c1ccccc1C(=O)NCC(=O)OCC)S(=O)(=O)c1ccc(C)cc1,3.85% (inactive)
28,COc1ccc(CN2C(=O)C(C)S/C2=N/N=C/c2ccco2)cc1 (stereo not drawn),-5.66% (inactive)
